Assay results as given in PubChem BioAssay (NCATS).
Where “and” joins values, the source holds several entries; their conditions need not be identical. Identical values can stand only once. Starred links: 1 amine or outer side, 2 acyl side, 3 side chain; linkers in the order of their positions; H or OH if unused. Positions of bridges follow the written chain, without caps; N, C: chain ends. Non-standard residues stand in square brackets, D forms with d. Residues, ends and D or L forms follow the SMILES beside them. Chains are numbered I, II in the order given. Actinocin(9to1) = Cc1c2oc3c(C)ccc(C(=O)[*:1])c3nc-2c(C(=O)[*:2])c(N)c1=O; NMeV = CN[CH](C(=O)O)C(C)C; Sar = CNCC(=O)O

experiment: qHTS drug screen for cell cycle checkpoint inhibitors in PARPi-resistant BRCA-mutant ovarian cancer cell lines. (AID 1963452); details: PEO1/OlaR viability, CellTiter-Glo luminescence, 96 h; measured here: PEO1 parental Z-AUC; stronger effect = lower value
Outline: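 PEO1, PEO4 and PEO1/OlaR ovarian cancer cells, 600 per well, exposed 96 h at 37C to a dilution series. Viability read by CellTiter-Glo luminescence, normalized to DMSO and empty wells; activity summarized as Z-AUC.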

Row | SMILES | Z-AUC
1 | O=C1NCCc2[nH]c(-c3ccncc3)cc21 | -1
2 | Cn1cc(C2=C(c3c4n(c5ccccc35)CCC(CN)C4)C(=O)NC2=O)c2ccccc21 (stereo unspecified) | 1.25
3 | CC(C)c1cnn2c(NCc3ccccc3)cc(NCCCCCCN)nc12 | 1.33
4 | Cc1ccc2nc(NCCN)c3ncc(C)n3c2c1 | 0.537
5 | O=C(O)CCCCC(CCSCc1ccccc1)SCc1ccccc1 (stereo unspecified) | 1.63
6 | CC(C)Oc1ccc(C(=O)N[C@H](CNC(=O)CN(C)C)Cc2ccc(-c3cn4cccc([C@H](C)O)c4n3)cc2)cc1Cl | -0.733
7 | Nc1nc(=O)n([C@H]2C[C@H](O)[C@@H](CO)O2)cc1F | -1.19
8 | CN1CCc2c(c3ccccc3n2Cc2ccc(C(=O)NO)cc2)C1 | -0.74
9 | C=C[C@@H]1CN2CCC1C[C@H]2[C@H](O)c1ccnc2ccc(OC)cc12 (stereo partly specified) | 0.594
10 | O=[N+]([O-])c1cn2c(n1)OC[C@@H](OCc1ccc(OC(F)(F)F)cc1)C2 | 0.61
11 | COC(=O)C1C2CC3c4[nH]c5cc(OC)ccc5c4CCN3CC2CC(OC(=O)c2cc(OC)c(OC)c(OC)c2)C1OC (stereo unspecified) | 0.441
12 | Cc1cnc(Nc2ccc(CN3CCOCC3)cc2)nc1Nc1cccc(S(=O)(=O)NC(C)(C)C)c1 | -1.2
13 | Nc1ccn(C2CO[C@H](CO)O2)c(=O)n1 (stereo partly specified) | 0.905
14 | COc1ccc(Nc2nccc(NCCO)n2)cc1 | 0.748
15 | Oc1cc2c(cc1O)C1c3ccc(O)c(O)c3OCC1(O)C2 (stereo unspecified) | 1.33
16 | COc1cc2ncnc(Nc3cccc(Br)c3)c2cc1OC | 0.586
17 | Oc1ccc([C@@H]2Oc3ccc(O)cc3[C@@H]3CCC[C@@H]32)cc1 | -0.25
18 | CC(C)n1cnc2c(NCCc3ccc(O)cc3)nc(-c3csc4ccccc34)nc21 | 0.415
19 | CC(C)C[C@H](NC(=O)[C@@H](NC(=O)c1cccc(-c2ccccc2)n1)[C@@H](C)O)B(O)O | -2.93

Row | SMILES | Z-AUC
20 | Cc1cc(O)c2c(c1)C(=O)c1cccc(O)c1C2=O | 0.00192
21 | Cn1cnc(=N)c2[nH]cnc21 | 0.768
22 | CC(C)c1cc(C(C)C)c(CC(=O)NS(=O)(=O)Oc2c(C(C)C)cccc2C(C)C)c(C(C)C)c1 | 0.546
23 | FC(F)c1nc2ccccc2n1-c1nc(N2CCOCC2)nc(N2CCOCC2)n1 | -1.07
24 | O=C(Nc1cccc(Nc2ncc(Br)c(NCCc3cnc[nH]3)n2)c1)N1CCCC1 | -0.127
25 | Cc1c2oc3c(C)ccc(C(=O)NC4C(=O)NC(C(C)C)C(=O)N5CCCC5C(=O)N(C)CC(=O)N(C)C(C(C)C)C(=O)OC4C)c3nc-2c(C(=O)NC2C(=O)NC(C(C)C)C(=O)N3CCCC3C(=O)N(C)CC(=O)N(C)C(C(C)C)C(=O)OC2C)c(N)c1=O (stereo unspecified) (I: TVP[Sar][NMeV] / II: TVP[Sar][NMeV]; ester I:1-I:C, II:1-II:C; linker I:N-II:N via Actinocin(9to1); configuration not given here) | -0.674
26 | Cn1cc(-c2ccc3ncc(Cc4ccc5ncccc5c4)n3n2)cn1 | 0.877
27 | COc1cc(C(C)C)c(Oc2cnc(NC(CO)CO)nc2N)cc1I | 1.44
28 | Cn1cc(CNCC2CCN(c3ncc(C(=O)NO)cn3)CC2)c2ccccc21 | -1.95
29 | CCCNS(=O)(=O)Nc1ncnc(OCCOc2ncc(Br)cn2)c1-c1ccc(Br)cc1 | 0.726
30 | N#CNC(=NCCCCCCOc1ccc(Cl)cc1)Nc1ccncc1 | -3.38
31 | O=C1c2cccc(O)c2C(=O)c2c(O)cc(CO)cc21 | -0.222
32 | Cn1cc(-c2cnn3c(N)c(Br)c([C@H]4CCCNC4)nc23)cn1 | 0.414 and -1.48
33 | Cc1noc(-c2ccc(CSCCC(=O)O)cc2)c1NC(=O)OC(C)c1ccccc1Cl (stereo unspecified) | -0.869
34 | CCOC(=O)[C@@H](N)Cc1ccc(-c2cc(O[C@H](c3ccc(Cl)cc3-n3ccc(C)n3)C(F)(F)F)nc(N)n2)cc1 | -0.62
35 | COc1cccc2c1C(=O)c1c(O)c3c(c(O)c1C2=O)C[C@@](O)(C(=O)CO)C[C@@H]3O[C@H]1C[C@H](N)[C@H](OC2CCCCO2)[C@H](C)O1 (stereo partly specified) | -0.769 and -1.75
36 | NC1=N[C@H]2[C@H](CS[C@H]2CCCCC(=O)O)N1 | 0.0828
37 | CC1=C(C(=O)Nc2cc3cn[nH]c3cc2F)C(c2ccc(Cl)cc2F)N=C(c2ccnc(Cl)c2)N1 (stereo unspecified) | 0.693
38 | C[C@@H]1C(=O)O[C@H]2CC34[C@H]5C[C@@H](C(C)(C)C)C36[C@H](OC(=O)[C@@H]6O)O[C@@]4(C(=O)O5)[C@]21O (stereo partly specified) | 0.5

same assay, conditions: PEO1/OlaR viability, CellTiter-Glo luminescence, 96 h; measured here: PEO4 Z-AUC; stronger effect = lower value

Row | SMILES | Z-AUC
39 | O=C1NCCc2[nH]c(-c3ccncc3)cc21 | -1.61
40 | Cn1cc(C2=C(c3c4n(c5ccccc35)CCC(CN)C4)C(=O)NC2=O)c2ccccc21 (stereo unspecified) | 1.18
41 | CC(C)c1cnn2c(NCc3ccccc3)cc(NCCCCCCN)nc12 | 1.15
42 | Cc1ccc2nc(NCCN)c3ncc(C)n3c2c1 | 1.09
43 | O=C(O)CCCCC(CCSCc1ccccc1)SCc1ccccc1 (stereo unspecified) | 1.32
44 | CC(C)Oc1ccc(C(=O)N[C@H](CNC(=O)CN(C)C)Cc2ccc(-c3cn4cccc([C@H](C)O)c4n3)cc2)cc1Cl | -1.18
45 | Nc1nc(=O)n([C@H]2C[C@H](O)[C@@H](CO)O2)cc1F | -0.999
46 | CN1CCc2c(c3ccccc3n2Cc2ccc(C(=O)NO)cc2)C1 | -1.03
47 | C=C[C@@H]1CN2CCC1C[C@H]2[C@H](O)c1ccnc2ccc(OC)cc12 (stereo partly specified) | 0.97
48 | O=[N+]([O-])c1cn2c(n1)OC[C@@H](OCc1ccc(OC(F)(F)F)cc1)C2 | 0.849
49 | COC(=O)C1C2CC3c4[nH]c5cc(OC)ccc5c4CCN3CC2CC(OC(=O)c2cc(OC)c(OC)c(OC)c2)C1OC (stereo unspecified) | 0.416
50 | Cc1cnc(Nc2ccc(CN3CCOCC3)cc2)nc1Nc1cccc(S(=O)(=O)NC(C)(C)C)c1 | -1.56
51 | Nc1ccn(C2CO[C@H](CO)O2)c(=O)n1 (stereo partly specified) | 0.884
52 | COc1ccc(Nc2nccc(NCCO)n2)cc1 | 0.763
53 | Oc1cc2c(cc1O)C1c3ccc(O)c(O)c3OCC1(O)C2 (stereo unspecified) | 1.39
54 | COc1cc2ncnc(Nc3cccc(Br)c3)c2cc1OC | 0.428
55 | Oc1ccc([C@@H]2Oc3ccc(O)cc3[C@@H]3CCC[C@@H]32)cc1 | -0.0299
56 | CC(C)n1cnc2c(NCCc3ccc(O)cc3)nc(-c3csc4ccccc34)nc21 | 0.466
57 | CC(C)C[C@H](NC(=O)[C@@H](NC(=O)c1cccc(-c2ccccc2)n1)[C@@H](C)O)B(O)O | -3.51

Row | SMILES | Z-AUC
58 | Cc1cc(O)c2c(c1)C(=O)c1cccc(O)c1C2=O | -0.281
59 | Cn1cnc(=N)c2[nH]cnc21 | 0.897
60 | CC(C)c1cc(C(C)C)c(CC(=O)NS(=O)(=O)Oc2c(C(C)C)cccc2C(C)C)c(C(C)C)c1 | 1.13
61 | FC(F)c1nc2ccccc2n1-c1nc(N2CCOCC2)nc(N2CCOCC2)n1 | -0.858
62 | O=C(Nc1cccc(Nc2ncc(Br)c(NCCc3cnc[nH]3)n2)c1)N1CCCC1 | -0.522
63 | Cc1c2oc3c(C)ccc(C(=O)NC4C(=O)NC(C(C)C)C(=O)N5CCCC5C(=O)N(C)CC(=O)N(C)C(C(C)C)C(=O)OC4C)c3nc-2c(C(=O)NC2C(=O)NC(C(C)C)C(=O)N3CCCC3C(=O)N(C)CC(=O)N(C)C(C(C)C)C(=O)OC2C)c(N)c1=O (stereo unspecified) (I: TVP[Sar][NMeV] / II: TVP[Sar][NMeV]; ester I:1-I:C, II:1-II:C; linker I:N-II:N via Actinocin(9to1); configuration not given here) | -0.27
64 | Cn1cc(-c2ccc3ncc(Cc4ccc5ncccc5c4)n3n2)cn1 | 0.786
65 | COc1cc(C(C)C)c(Oc2cnc(NC(CO)CO)nc2N)cc1I | 1.02
66 | Cn1cc(CNCC2CCN(c3ncc(C(=O)NO)cn3)CC2)c2ccccc21 | -1.89
67 | CCCNS(=O)(=O)Nc1ncnc(OCCOc2ncc(Br)cn2)c1-c1ccc(Br)cc1 | 1.05
68 | N#CNC(=NCCCCCCOc1ccc(Cl)cc1)Nc1ccncc1 | -3.13
69 | O=C1c2cccc(O)c2C(=O)c2c(O)cc(CO)cc21 | -0.301
70 | Cn1cc(-c2cnn3c(N)c(Br)c([C@H]4CCCNC4)nc23)cn1 | 0.266 and -1.31
71 | Cc1noc(-c2ccc(CSCCC(=O)O)cc2)c1NC(=O)OC(C)c1ccccc1Cl (stereo unspecified) | -0.91
72 | CCOC(=O)[C@@H](N)Cc1ccc(-c2cc(O[C@H](c3ccc(Cl)cc3-n3ccc(C)n3)C(F)(F)F)nc(N)n2)cc1 | -0.32
73 | COc1cccc2c1C(=O)c1c(O)c3c(c(O)c1C2=O)C[C@@](O)(C(=O)CO)C[C@@H]3O[C@H]1C[C@H](N)[C@H](OC2CCCCO2)[C@H](C)O1 (stereo partly specified) | 0.0749 and -1.06
74 | NC1=N[C@H]2[C@H](CS[C@H]2CCCCC(=O)O)N1 | 0.00068
75 | CC1=C(C(=O)Nc2cc3cn[nH]c3cc2F)C(c2ccc(Cl)cc2F)N=C(c2ccnc(Cl)c2)N1 (stereo unspecified) | 0.963
76 | C[C@@H]1C(=O)O[C@H]2CC34[C@H]5C[C@@H](C(C)(C)C)C36[C@H](OC(=O)[C@@H]6O)O[C@@]4(C(=O)O5)[C@]21O (stereo partly specified) | 0.284
